In PubChem BioAssay AID1159580 (chemical genetic matrix, 2015):
Values joined by “and” are separate entries in the source; they are usually repeats but may differ in a detail not shown here. Identical values can stand only once. Among all 5,500 compounds or so, about 2,000 (36%) were called active. Roughly 18% stayed inconclusive and do not appear here. No stated cut-off is given here; in the data, active means normalized growth mostly below about 0.91 (no sharp cut-off); inconclusive means no clear call, values can overlap the other calls; inactive means mostly above about 0.92. Some of the results follow.

Test: chemical genetic growth profiling, strain panel (AID 1159580);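 further: tested at 20 µM; growth read once vehicle control cultures reached saturation at 30 °C; 1 = growth at the plate median or of vehicle wells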
Details: S. cerevisiae deletion strains, growth OD
[1] = locus YAL013W, strain DEP1, stronger effect = lower value
[2] = locus YGR229C, strain SMI1, stronger effect = lower value
[3] = locus YMR263W, strain SAP30, stronger effect = lower value
[4] = locus YMR307W, strain GAS1, stronger effect = lower value
[5] = locus YNL322C, strain KRE1, stronger effect = lower value
[6] = locus YPL055C, strain LGE1, stronger effect = lower value
[7] = locus YAL040C, strain CLN3, stronger effect = lower value
[8] = locus YCL061C, strain MRC1 (second series), stronger effect = lower value
[9] = locus YDR363W, strain ESC2, stronger effect = lower value
[10] = locus YER002W, strain NOP16, stronger effect = lower value
[11] = locus YNL128W, strain TEP1, stronger effect = lower value
[12] = locus YNL175C, strain NOP13, stronger effect = lower value
[13] = locus YNL197C, strain WHI3, stronger effect = lower value
[14] = locus YNL224C, strain SQS1, stronger effect = lower value
[15] = locus YOR083W, strain WHI5 (second series), stronger effect = lower value

Measured: normalized growth

CNC(C)[C@H](O)c1ccccc1 (stereo partly specified)
inactive: [1] 1 | locus YAL021C, strain ccr4, stronger effect = lower value 1.03 | locus YAL026C, strain drs2, stronger effect = lower value 1.01 | locus YAL030W, strain snc1, stronger effect = lower value 1.01 | locus YBL061C, strain skt5, stronger effect = lower value 1.02 | locus YBR009C, strain hhf1, stronger effect = lower value 0.977 | locus YBR021W, strain FUR4, stronger effect = lower value 1.07 | locus YBR023C, strain chs3, stronger effect = lower value 1.01 | locus YBR171W, strain sec66, stronger effect = lower value 0.993 | locus YBR229C, strain ROT2, stronger effect = lower value 1.01 | locus YBR231C, strain swc5, stronger effect = lower value 1.01 | locus YBR279W, strain paf1, stronger effect = lower value 1 | locus YCL011C, strain gbp2, stronger effect = lower value 1.01 | locus YCL016C, strain dcc1, stronger effect = lower value 1.04 | locus YCL029C, strain bik1, stronger effect = lower value 1 | locus YCL061C, strain MRC1, stronger effect = lower value 0.995 | locus YCL069W, strain vba3, stronger effect = lower value 0.986 | locus YCR088W, strain abp1, stronger effect = lower value 0.989 | locus YDL005C, strain med2, stronger effect = lower value 0.999 | locus YDL035C, strain GPR1, stronger effect = lower value 1.05 | locus YDL040C, strain nat1, stronger effect = lower value 1 | locus YDL074C, strain BRE1, stronger effect = lower value 1.02 | locus YDL101C, strain DUN1, stronger effect = lower value 1.01 | locus YDL134C, strain PPH21, stronger effect = lower value 1.04 | locus YDL185W, strain tfp1, stronger effect = lower value 0.991 | locus YDL192W, strain arf1, stronger effect = lower value 0.998 | locus YDR001C, strain nth1, stronger effect = lower value 0.996 | locus YDR069C, strain doa4, stronger effect = lower value 1.02 | locus YDR101C, strain arx1, stronger effect = lower value 1.02 | locus YDR137W, strain rgp1, stronger effect = lower value 1 | locus YDR159W, strain sac3, stronger effect = lower value 0.995 | locus YDR162C, strain NBP2, stronger effect = lower value 1.02 | locus YDR195W, strain ref2 1.01 | locus YDR297W, strain sur2, stronger effect = lower value 1.01 | locus YDR318W, strain mcm21, stronger effect = lower value 1 | locus YDR334W, strain swr1, stronger effect = lower value 0.983 | locus YDR335W, strain msn5, stronger effect = lower value 1.03 | locus YDR388W, stronger effect = lower value 0.995 | locus YDR392W, strain spt3, stronger effect = lower value 1.05 | locus YDR502C, strain sam2, stronger effect = lower value 0.997 | locus YEL003W, strain gim4, stronger effect = lower value 0.992 | locus YEL037C, strain rad23, stronger effect = lower value 0.986 | locus YEL061C, strain CIN8 (second series), stronger effect = lower value 0.993 | locus YEL061C, strain CIN8, stronger effect = lower value 1.02 | locus YER015W, strain faa2, stronger effect = lower value 1.01 | locus YER016W, strain bim1, stronger effect = lower value 1.03 | locus YER110C, stronger effect = lower value 0.986 | locus YER111C, strain swi4, stronger effect = lower value 1 | locus YER155C, strain BEM2 (second series), stronger effect = lower value 1.02 | locus YER155C, strain BEM2, stronger effect = lower value 1.01 | locus YER167W, strain BCK2, stronger effect = lower value 1.02 | locus YFR010W, strain ubp6, stronger effect = lower value 0.96 | locus YGL078C, strain dbp3, stronger effect = lower value 0.994 | locus YGL086W, strain mad1, stronger effect = lower value 1.01 | locus YGL167C, strain pmr1, stronger effect = lower value 1.01 | locus YGL173C, strain kem1, stronger effect = lower value 1.01 | locus YGL227W, strain vid30, stronger effect = lower value 0.994 | locus YGL240W, strain doc1, stronger effect = lower value 0.993 | locus YGL248W, strain PDE1, stronger effect = lower value 1.02 | locus YGL253W, strain hxk2, stronger effect = lower value 1.01 | locus YGR078C, strain PAC10, stronger effect = lower value 1.02 | locus YGR135W, strain pre9, stronger effect = lower value 0.986 | [2] 1.02 | locus YGR252W, strain gcn5, stronger effect = lower value 0.98 | locus YHR013C, strain ard1, stronger effect = lower value 1.04 | locus YHR027C, strain rpn1, stronger effect = lower value 0.998 | locus YHR030C, strain SLT2, stronger effect = lower value 1.02 and 1.05 | locus YHR079C, strain IRE1 (second series), stronger effect = lower value 1 | locus YHR079C, strain IRE1, stronger effect = lower value 1.03 | locus YHR094C, strain hxt1, stronger effect = lower value 0.989 | locus YHR129C, strain ARP1, stronger effect = lower value 1.01 | locus YHR142W, strain chs7, stronger effect = lower value 1 | locus YHR200W, strain rpn10, stronger effect = lower value 0.999 | locus YIL066C, strain RNR3, stronger effect = lower value 1.03 | locus YIL073C, strain SPO22, stronger effect = lower value 0.991 | locus YIL125W, strain kgd1, stronger effect = lower value 1 | locus YIR030C, strain dcg1, stronger effect = lower value 1 | locus YJL092W, strain hpr5, stronger effect = lower value 1 | locus YJL095W, strain BCK1 (second series), stronger effect = lower value 1.01 | locus YJL095W, strain BCK1, stronger effect = lower value 1.01 and 1.06 | locus YJL115W, strain asf1, stronger effect = lower value 0.993 | locus YJL129C, strain trk1, stronger effect = lower value 1.01 | locus YJL134W, strain LCB3, stronger effect = lower value 1 | locus YJL154C, strain vps35, stronger effect = lower value 0.986 | locus YJL164C, strain tpk1, stronger effect = lower value 1.01 | locus YJL166W, strain qcr8, stronger effect = lower value 1.01 | locus YJL168C, strain set2, stronger effect = lower value 0.991 | locus YJL187C, strain SWE1 (second series), stronger effect = lower value 1.01 | locus YJL187C, strain SWE1, stronger effect = lower value 1.02 | locus YJR043C, strain POL32, stronger effect = lower value 1.04 | locus YJR066W, strain TOR1, stronger effect = lower value 0.972 | locus YKL009W, strain mrt4, stronger effect = lower value 0.992 | locus YKL068W, stronger effect = lower value 0.995 | locus YKL085W, strain MDH1 (second series), stronger effect = lower value 1.03 | locus YKL085W, strain MDH1, stronger effect = lower value 1.03 | locus YKL160W, strain elf1, stronger effect = lower value 1.05 | locus YKL190W, strain CNB1, stronger effect = lower value 1.01 | locus YKR001C, strain vps1, stronger effect = lower value 0.997 | locus YKR026C, strain gcn3, stronger effect = lower value 0.995 | locus YKR091W, strain srl3, stronger effect = lower value 1 | locus YLL001W, strain dnm1, stronger effect = lower value 1.02 | locus YLL026W, stronger effect = lower value 1.02 | locus YLL041C, strain sdh2, stronger effect = lower value 0.996 | locus YLR027C, strain aat2, stronger effect = lower value 1.02 | locus YLR039C, strain RIC1, stronger effect = lower value 0.978 | locus YLR058C, strain SHM2, stronger effect = lower value 1.01 | locus YLR102C, strain apc9, stronger effect = lower value 0.986 | locus YLR113W, strain HOG1, stronger effect = lower value 1.08 | locus YLR221C, strain rsa3, stronger effect = lower value 0.984 | locus YLR258W, strain gsy2, stronger effect = lower value 1.03 | locus YLR262C, strain YPT6 (second series), stronger effect = lower value 0.972 | locus YLR262C, strain YPT6, stronger effect = lower value 0.983 | locus YLR268W, strain sec22, stronger effect = lower value 0.993 | locus YLR320W, strain mms22, stronger effect = lower value 0.994 | locus YLR330W, strain CHS5, stronger effect = lower value 1.01 | locus YLR342W, strain FKS1 (second series), stronger effect = lower value 1.05 | locus YLR342W, strain FKS1, stronger effect = lower value 1.02 | locus YLR357W, strain rsc2, stronger effect = lower value 0.958 | locus YLR370C, strain arc18, stronger effect = lower value 1.03 | locus YLR371W, strain rom2, stronger effect = lower value 0.987 | locus YLR384C, strain iki3, stronger effect = lower value 0.995 | locus YLR418C, strain cdc73, stronger effect = lower value 1.01 | locus YML016C, strain PPZ1, stronger effect = lower value 1.01 | locus YML032C, strain rad52, stronger effect = lower value 1 | locus YML120C, strain ndi1, stronger effect = lower value 0.996 | locus YML124C, strain tub3, stronger effect = lower value 0.991 | locus YMR058W, strain fet3, stronger effect = lower value 0.999 | locus YMR078C, strain ctf18, stronger effect = lower value 0.989 | locus YMR125W, strain sto1, stronger effect = lower value 0.955 | locus YMR129W, stronger effect = lower value 1.02 | locus YMR205C, strain PFK2, stronger effect = lower value 1 | locus YMR223W, strain ubp8, stronger effect = lower value 0.998 | locus YMR231W, strain pep5, stronger effect = lower value 1 | [3] 1.01 | [4] 1.17 | locus YNL067W, strain RPL9B, stronger effect = lower value 1 | locus YNL071W, strain lat1, stronger effect = lower value 0.991 | locus YNL183C, strain NPR1, stronger effect = lower value 0.982 | locus YNL209W, strain ssb2, stronger effect = lower value 0.999 | locus YNL233W, strain BNI4, stronger effect = lower value 1.02 | locus YNL248C, strain rpa49, stronger effect = lower value 0.969 | locus YNL250W, strain rad50, stronger effect = lower value 0.989 | locus YNL271C, strain bni1, stronger effect = lower value 0.982 | locus YNL298W, strain CLA4, stronger effect = lower value 1.02 | locus YNL307C, strain MCK1, stronger effect = lower value 1 | locus YNL322C, strain KRE1 (second series), stronger effect = lower value 1.01 | [5] 1.05 | locus YNR049C, strain mso1, stronger effect = lower value 0.996 | locus YNR052C, strain pop2, stronger effect = lower value 1 | locus YOL006C, strain TOP1, stronger effect = lower value 1.16 | locus YOL012C, strain htz1 1.33 | locus YOL147C, strain pex11, stronger effect = lower value 0.982 | locus YOR001W, strain rrp6, stronger effect = lower value 0.934 | locus YOR061W, strain CKA2, stronger effect = lower value 1.02 | locus YOR069W, strain VPS5, stronger effect = lower value 1.01 | locus YOR070C, strain gyp1, stronger effect = lower value 1.02 | locus YOR080W, strain dia2, stronger effect = lower value 1.01 | locus YOR083W, strain WHI5, stronger effect = lower value 1.04 | locus YOR106W, strain vam3, stronger effect = lower value 1.03 | locus YOR136W, strain idh2, stronger effect = lower value 1 | locus YOR144C, strain elg1, stronger effect = lower value 0.995 | locus YOR184W, strain ser1, stronger effect = lower value 1 | locus YOR231W, strain MKK1, stronger effect = lower value 1.06 | locus YOR265W, strain rbl2, stronger effect = lower value 1.01 | locus YOR270C, strain vph1, stronger effect = lower value 0.952 | locus YOR290C, strain snf2, stronger effect = lower value 1.06 | locus YOR316C, strain cot1, stronger effect = lower value 0.995 | locus YPL051W, strain arl3, stronger effect = lower value 1.03 | [6] 1.01 | locus YPL078C, strain atp4, stronger effect = lower value 1.03 | locus YPL106C, strain sse1, stronger effect = lower value 1.04 | locus YPL240C, strain hsp82, stronger effect = lower value 0.992 | locus YPL256C, strain CLN2, stronger effect = lower value 1.04 | locus YPR119W, strain clb2, stronger effect = lower value 0.991 | locus YPR141C, strain kar3, stronger effect = lower value 0.985 | locus YPR163C, strain tif3, stronger effect = lower value 0.998 | locus YPR167C, strain met16, stronger effect = lower value 0.99 | strain wtn01, stronger effect = lower value 1

CNCCc1ccc(O)c(O)c1
active: locus YDR150W, strain NUM1, stronger effect = lower value 0.922
inactive: [1] 0.964 | [7] 0.991 | [8] 0.956 | [9] 1.03 | [10] 1 | [3] 1 | [11] 0.996 | [12] 1 | [13] 1.02 | [14] 1 | [5] 0.979 | [15] 0.976

CC(CCc1ccc(O)cc1)NCCc1ccc(O)c(O)c1 (stereo unspecified)
active: [8] 0.812 | [2] 0.708 | [6] 0.756 | locus YPL241C, strain CIN2, stronger effect = lower value 0.927
inactive: [7] 1.01 | [9] 0.969 | [10] 0.993 | [3] 1.01 | [4] 0.947 | [11] 1.01 | locus YNL153C, strain GIM3, stronger effect = lower value 0.944 | [12] 1.01 | [13] 1.03 | [14] 1.02 | [15] 0.98
